The text below walks through data of PubChem BioAssay.

The term inhibition denotes the relative decrease from the control value, in per cent. For orientation: viability means a per cent measure of how many cells are alive, often set against a control.

Experiment [1] in a line: EMT-state selective cytotoxicity in co-culture – imaging, PC-3E GFP, TEM4-18 mCherry, primary screen (AID 1345086;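 active = compounds killing one labelled cell type while sparing the other, by normalised counts and ratio limits, not self-fluorescent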;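 for all read-outs here: cells exposed to compound for 72 h before imaging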;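 for red/green cell ratio (normalised): normalised mesenchymal count divided by normalised epithelial count so high means epithelial killing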). As to conditions: PC-3E GFP / TEM4-18 mCherry co-culture, imaging cell counts, at 1 µM; for red/green cell ratio (normalised): actives lie on both sides, counts scaled to control wells, 1 = unselective.
Experiment [2] in a line: viability loss with induced miR-34 in A549 – imaging, A549 dox-inducible miR-34, nuclei and caspase counts, primary screen (AID 1347080). As to conditions: A549 miR-34 inducible, Hoechst nuclei count, 48 h.
Experiment [3] can be described thus: MELAS cybrid and Rieske KO viability enhancers – cell-based, MELAS cybrids, Rieske KO mouse fibroblasts, CellTiter-Glo, primary screen (AID 1508586;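 active = mean z-score across replicates of 1.96 or higher in either the MELAS or the Rieske mutant cell line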;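 note: z relative to plate mean and SD of compound and empty wells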). Particulars: low glucose. (In general: Cellular ATP, detected with luciferase, serves as a proxy for viable cell number.)
In experiment [4] the target is NAD(+) hydrolase SARM1 (Homo sapiens) (UniProt Q6SZW1). Description: blocking NAD cleavage by SARM1 SAM-TIR – cell lysate, NAD-Glo luminescence (AID 1508614;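 active = compound whose remaining NAD level is above about 45 nM, limit read from the data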;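 note: higher remaining NAD means stronger inhibition of SARM1 NADase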). As to conditions: SAM-TIR HEK293T lysate NADase, at 1 µM, stronger effect = higher value.
Sequence of NAD(+) hydrolase SARM1 (Homo sapiens) (Q6SZW1 whole entry, looked up): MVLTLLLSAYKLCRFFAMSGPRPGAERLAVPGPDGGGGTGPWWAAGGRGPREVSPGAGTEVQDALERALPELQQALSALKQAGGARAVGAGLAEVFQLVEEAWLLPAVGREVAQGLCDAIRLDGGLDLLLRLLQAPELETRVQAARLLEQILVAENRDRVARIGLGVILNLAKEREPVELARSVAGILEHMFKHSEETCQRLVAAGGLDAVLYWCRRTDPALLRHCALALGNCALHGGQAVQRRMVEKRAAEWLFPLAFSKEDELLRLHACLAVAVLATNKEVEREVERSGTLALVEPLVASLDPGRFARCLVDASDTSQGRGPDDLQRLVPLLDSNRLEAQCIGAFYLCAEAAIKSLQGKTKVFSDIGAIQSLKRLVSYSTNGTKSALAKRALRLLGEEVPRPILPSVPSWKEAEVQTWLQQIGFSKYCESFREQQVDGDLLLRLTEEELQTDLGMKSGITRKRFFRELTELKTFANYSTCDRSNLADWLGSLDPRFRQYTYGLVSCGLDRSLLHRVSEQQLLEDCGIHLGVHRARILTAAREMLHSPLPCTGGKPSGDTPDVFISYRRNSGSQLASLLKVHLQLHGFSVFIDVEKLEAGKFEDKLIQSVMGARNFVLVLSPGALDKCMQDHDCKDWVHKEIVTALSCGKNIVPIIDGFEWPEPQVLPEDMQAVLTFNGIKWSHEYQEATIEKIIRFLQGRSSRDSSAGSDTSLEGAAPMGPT
A short description of experiment [5]: blockers of polyQ-driven CASP3 activation – cell-based (AID 1583). As to conditions: polyglutamine-induced caspase-3 activation, cell assay; stronger effect = higher value;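 tested at 10 µM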.
Experiment [6] is described as follows: yeast 75Q aggregation reduction – 75Q-TubU reporter (AID 1593). Particulars: Yeast 75Q polyglutamine aggregation reporter.
The nature of experiment [7]: restoration of touch response, mutant HTT neurons – whole organism, C. elegans mechanosensory neurons, N-terminal huntingtin (AID 1599). Particulars: C. elegans polyQ-huntingtin mechanosensory neurons, stronger effect = higher value.
Experiment [8] is described as follows: blockers of cytochrome c efflux from mitochondria – biochemical, purified mitochondria (AID 1603).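 Note: mouse liver mitochondria challenged with calcium chloride; signal normalized to the plate average as 100%.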 As to conditions: stronger effect = lower value.
Experiment [9] in a line: polyglutamine aggregate formation blockers (AID 1604). As to conditions: polyglutamine-induced protein aggregation inhibition assay; stronger effect = higher value; tested at 2.5 µM.
A short description of experiment [10]: glutamate transport activators, MN-1 cells, MN-1 cell line (AID 1612).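 Note: tested at 1 µM final; 0% = mean of DMSO vehicle wells on each plate; positive means more glutamate uptake than control and negative means less.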 As to conditions: MN-1 motor neuron cells, stronger effect = higher value.
Experiment [11] in a line: 75Q-TubH aggregate inhibition, S. cerevisiae, yeast (AID 1616). Particulars: S. cerevisiae 75Q-TubH polyglutamine aggregation suppression; stronger effect = higher value.
A short description of experiment [12]: compounds altering viability of human ES cells (AID 493140; call rule not given here;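 note: cells exposed to compounds for four days before counting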). Particulars: human embryonic stem cell survival screen; stronger effect = higher value.
Experiment [13] can be described thus: P. berghei load reduction in hepatocytes – cell-based, HepG2, luciferase luminescence, HepG2 viability, primary screen (AID 624349; in the data active = parasite load remaining mostly below about 12%, no sharp cut-off; inactive = mostly above about 10%;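 note: 100% = mean of DMSO negative control wells on the same plate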). Particulars: P. berghei liver stage in HepG2, luciferase luminescence, concentration not given here; parasite load remaining: stronger effect = lower value; viability: measured here: HepG2 viability without parasites.
Experiment [14] deals with Mitogen-activated protein kinase 7 (Homo sapiens) (UniProt Q13164). Description: Gal4-ERK5 driven luciferase induction – cell-based, HTS, primary screen (AID 1508626;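 active = luciferase signal above three times the same-plate solvent-only control wells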;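 note: luciferase driven by Gal4-ERK5 fusion binding five Gal4 sites before minimal TATA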). As to conditions: HeLa Gal4-ERK5 transactivation, 18 h, at 5 µM, stronger effect = higher value.
Sequence of Mitogen-activated protein kinase 7 (Homo sapiens) (Q13164 whole entry, looked up, the tested form may be a part): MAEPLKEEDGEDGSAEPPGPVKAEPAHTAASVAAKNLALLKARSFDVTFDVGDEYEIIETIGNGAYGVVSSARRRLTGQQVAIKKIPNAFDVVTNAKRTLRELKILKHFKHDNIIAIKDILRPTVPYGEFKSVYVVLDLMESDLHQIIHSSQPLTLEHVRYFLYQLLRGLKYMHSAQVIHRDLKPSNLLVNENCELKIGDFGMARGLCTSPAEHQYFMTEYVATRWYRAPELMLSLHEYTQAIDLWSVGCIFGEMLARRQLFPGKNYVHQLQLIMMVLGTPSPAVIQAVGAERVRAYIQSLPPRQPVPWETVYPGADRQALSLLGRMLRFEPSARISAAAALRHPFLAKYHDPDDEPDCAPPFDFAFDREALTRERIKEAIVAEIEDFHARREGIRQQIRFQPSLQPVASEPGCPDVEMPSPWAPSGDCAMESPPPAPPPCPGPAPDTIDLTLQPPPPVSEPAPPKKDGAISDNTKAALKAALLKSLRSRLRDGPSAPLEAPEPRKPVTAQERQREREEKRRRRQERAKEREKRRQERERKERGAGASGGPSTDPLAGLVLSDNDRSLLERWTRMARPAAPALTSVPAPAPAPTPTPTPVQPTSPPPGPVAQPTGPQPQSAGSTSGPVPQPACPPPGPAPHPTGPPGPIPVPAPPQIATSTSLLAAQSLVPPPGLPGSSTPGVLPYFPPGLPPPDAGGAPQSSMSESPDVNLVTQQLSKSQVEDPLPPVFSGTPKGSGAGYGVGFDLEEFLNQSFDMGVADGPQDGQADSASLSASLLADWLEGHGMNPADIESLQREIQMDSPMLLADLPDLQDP
Experiment [15] is described as follows: GFP-Q80 aggregate reduction, neuronal-like cells, cell-based, NGF-treated PC12, GFPQ80 (AID 1614).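 Note: lower means fewer inclusions and 0 means no inclusions at all.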 Particulars: PC12 NGF-treated GFP-polyQ80 inclusion reduction.
Experiment [16] can be described thus: compounds altering circadian rhythm period length – cell-based, LOPAC library, luminescence reporter (AID 2774; call rule not given here;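 note: values are relative to mean of DMSO wells on each plate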). As to conditions: circadian reporter cells, at 7 µM, actives lie on both sides.
Experiment [17] relates to Hepatitis C virus NS3 helicase. Description: blockers of NS3h binding to ssDNA – biochemical, fluorescence polarization, LOPAC1280 library, primary screen (AID 687035; in the data active = inhibition above about 37%). As to conditions: Purified HCV NS3 helicase, Cy5-dT15 ssDNA binding fluorescence polarization; stronger effect = higher value; concentration not given here. (In fluorescence polarisation assays a small probe gives low polarisation when free and higher when bound to something large.)

Experiment [18] in a line: compounds altering Cy5-DNA-NS3h complex signal – biochemical, LOPAC1280, artefact control for HCV NS3 helicase inhibitor project (AID 687037; call rule not given here). Particulars: Cy5-DNA-NS3h complex fluorescence interference counterscreen.
The nature of experiment [19]: blockers of cellular phospholipid synthesis – cell-based, LOPAC library, screen 4, primary screen (AID 1347384; call rule not given here). As to conditions: animal cells, phospholipid biosynthesis inhibition screen; at 10 µM.
The nature of experiment [20]: galactose survival enhancers in mitochondrial complex I cybrids – cell-based, galactose medium, ATP luminescence, primary screen (AID 1645843;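 active = z-score of at least 1.8 in each of two replicates, scored against plate mean and spread of sample wells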;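 note: positive z means more ATP and so rescue of galactose-driven cybrid death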). Particulars: complex I mutant cybrid cells, 72 h, stronger effect = higher value.
The mark [21] stands for this setting: measured here: epithelial PC-3E GFP cell survival.
The mark [22] stands for this setting: measured here: mesenchymal TEM4-18 mCherry cell survival.
The mark [23] stands for this setting: stronger effect = lower value, cell number ratio, induced over uninduced.
Setting [24] is: measured here: relative caspase fold change +Dox/-Dox.
Where [25] appears, read: measured here: total cells with miR-34 induction, stronger effect = lower value.
The mark [26] stands for this setting: measured here: total cells without miR-34 induction.
Setting [27] is: MELAS cybrid survival, CellTiter-Glo 48 h, stronger effect = higher value.
Where [28] appears, read: Rieske KO mouse fibroblast survival, CellTiter-Glo 72 h.

“And” between values parts separate entries of the source, which are not always exact repeats. Identical values can stand only once. For some assays here: Measured potencies and affinities stand elsewhere. The source made the active and inactive calls.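 Rule for the calls, unless noted: active = compounds whose cell count with miR-34 switched on is under 0.7 times the count with it off; inactive = the rest.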

`CC(=O)[C@@]12O[C@](C)(c3ccccc3)O[C@@H]1CC1C3CCC4=CC(=O)CC[C@]4(C)C3CC[C@@]12C` (stereo not given in full): the red/green cell ratio (normalised) in [1] was 1.21 (inactive). Further, the normalised cell number in [1] (setting [21]) was 1.05; in [1] (setting [22]), 1.26. For the same compound, the figures for the fold change in experiment [2] (setting [23]) and in experiment [2] (setting [24]) were 0.858 (inactive) and 1.15, respectively. Moreover, the cell count in experiment [2] (setting [25]) came out at 5100; in experiment [2] (setting [26]), 5940.

For the compound `CN(C)CC(c1ccc(O)cc1)C1(O)CCCCC1` (stereo not given), in experiment [1], the red/green cell ratio (normalised) is 1 (inactive). The normalised cell number in experiment [1] (setting [21]) and in experiment [1] (setting [22]) was 0.79 in each case. Moreover, the fold change is 0.982 (inactive) and 0.891 (inactive) and 0.889 (inactive) in experiment [2] (setting [23]); 0.639 and 1.05 and 1.37 in experiment [2] (setting [24]). The cell count in [2] (setting [25]) was 9600 and 8680; in experiment [2] (setting [26]), 9780 and 9740 and 9750. In addition, the z-score in [3] (setting [27]) is -0.237 (inactive) and -0.203 (inactive); in [3] (setting [28]), -0.123 and -0.139. Also, the remaining NAD in experiment [4] was 10 nM (inactive).

Regarding `COc1c(O)cc2c(c1O)[C@H]1O[C@H](CO)[C@@H](O)[C@H](O)[C@@H]1OC2=O`, in experiment [1], the red/green cell ratio (normalised) was 0.9 (inactive). Besides, the normalised cell number in experiment [1] (setting [21]) stood at 1.23; in experiment [1] (setting [22]), 1.11. Moreover, the fold change is 0.894 (inactive) in [2] (setting [23]) and 0.886 in experiment [2] (setting [24]). The cell count in experiment [2] (setting [25]) stood at 8900; in experiment [2] (setting [26]), 9950.

Compound `CN1CCN(C(c2ccccc2)c2ccc(Cl)cc2)CC1` (stereo not given) showed an inhibition in experiment [5] of 9.79%. Moreover, in experiment [6], the score was found to be 1.32. Also, the rescue above control in experiment [7] was 0. Moreover, the cytochrome c release ratio in [8] was found to be 1.15. This compound also came in with an inhibition of aggregation in experiment [9] of 65.4%. In addition, the glutamate uptake change in experiment [10] came to 11.5%. In experiment [11], this compound registered an aggregation suppression score of 0.963. The survival in experiment [12] was 1.83 (inactive). In experiment [13], the parasite load remaining was 76% (inactive) and 58.1% (inactive). Besides, the viability in [13] was 93.1% and 88.3%. Besides, the red/green cell ratio (normalised) in experiment [1] was 1.15 (inactive). The normalised cell number in [1] (setting [21]) came out at 1.09; in [1] (setting [22]), 1.26. In addition, the fold change in [2] (setting [23]) is 0.825 (inactive) and 0.923 (inactive); in [2] (setting [24]), 1.22 and 0.572. The cell count in [2] (setting [25]) is 7440 and 10400; in experiment [2] (setting [26]), 9010 and 11300. Also, the z-score in experiment [3] (setting [27]) was 0.513 (inactive); in experiment [3] (setting [28]) it was 1.23. In [4], the remaining NAD was 10 nM (inactive). Further, the luciferase signal in [14] was 100 AU (inactive).

`O=[N+]([O-])O[C@@H]1CO[C@H]2[C@@H]1OC[C@@H]2O`: in experiment [13], the parasite load remaining is 73.3% (inactive). The same compound had a viability in [13] of 93.9%. Moreover, the red/green cell ratio (normalised) in experiment [1] was 1.19 (inactive). Besides, the figures for the normalised cell number in [1] (setting [21]) and in experiment [1] (setting [22]) were 1.15 and 1.37, respectively. The fold change in experiment [2] (setting [23]) was 0.933 (inactive); in experiment [2] (setting [24]), 3.92. Moreover, the cell count was found to be 12300 in [2] (setting [25]) and 13200 in experiment [2] (setting [26]). Also, the z-score is -0.228 (inactive) in experiment [3] (setting [27]) and 0.0347 in experiment [3] (setting [28]). Further, the remaining NAD in experiment [4] was 12 nM (inactive). Moreover, in [14], the luciferase signal was 52 AU (inactive).

With `O=C(O)C1CCCNC1` (stereo not given), the inhibition is 28% in experiment [5] and 0% (inactive) in experiment [17]. The same compound displayed a score in experiment [6] of 2.59. The same compound returned a rescue above control in experiment [7] of -9.05. The cytochrome c release ratio in experiment [8] is 1.08. For the same compound, the inhibition of aggregation in [9] was 41.5%. Also, the glutamate uptake change in experiment [10] is -1.16%. For the same compound, the inclusion score in [15] was found to be 2. The compound also had an aggregation suppression score in experiment [11] of 1.59. For the same compound, in experiment [16], the period change is 0.19 h (inactive). Besides, the parasite load remaining in experiment [13] was 89.7% (inactive). The viability in [13] amounted to 95.9%. The fluorescence ratio (interference) in [18] was 0.9 (inactive). Also, the red/green cell ratio (normalised) in [1] was 0.84 (inactive). Also, the normalised cell number was 1.28 in experiment [1] (setting [21]) and 1.08 in experiment [1] (setting [22]). Further, the fold change in experiment [2] (setting [23]) was 0.976 (inactive) and 0.953 (inactive); in experiment [2] (setting [24]) it was 1.22 and 0.942. Moreover, the cell count in experiment [2] (setting [25]) was 9840 and 8650; in experiment [2] (setting [26]) it was 10100 and 9080. Besides, the call in [19] was inactive. Moreover, in [20], the z-score was 0.695 (inactive).
